Pf growth 48h – Primary qHTS for delayed death inhibitors of the malarial parasite plastid, 48 hour incubation; P. falciparum luciferase growth in erythrocytes, 48 h; Potency, µM (doses to about 28.7 µM), for inactives: at the highest dose activity change, negative = inhibition, hits mostly inhibitors; 310,000 compounds, 5.9% hits; AID 504832, 2011; active = well fitted inhibition curve with a large enough effect; inconclusive = small, poorly fitted or top-dose-only effect, or another doubt; inactive = no such curve, though single readings can be large or run the other way; also: % is scaled to controls: 0 for no effect and ±100 for the full control effect
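Growth was read as firefly luciferase luminescence after a 48 h, 37 C, 5% CO2 exposure of compounds to reporter-bearing P. falciparum cultures (0.1% parasitemia, 2% hematocrit final) in Albumax-supplemented RPMI 1640.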
Pf growth 96h – Primary qHTS for delayed death inhibitors of the malarial parasite plastid, 96 hour incubation; P. falciparum luciferase reporter growth, 96 h; Potency, µM (highest dose often 28.7 µM), without a hit: at the top dose activity change, negative = inhibition, usual class: inhibitors; 320,000 compounds, 6.9% hits; AID 504834, 2011; active = well fitted inhibition curve with a large enough effect; inconclusive = small, poorly fitted or top-dose-only effect, or another doubt; inactive = no such curve, though single readings can be large or run the other way; also: % is scaled to controls: 0 for no effect and ±100 for the full control effect
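Cell-based qHTS: luciferase-tagged P. falciparum in erythrocytes (2% hematocrit, 0.05% parasitemia final) incubated with compounds for 96 hours, 37 C, 5% CO2; luciferase detection reagent then added and luminescence measured.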
SARS PLP yeast – qHTS of Yeast-based Assay for SARS-CoV PLP; S. cerevisiae expressing SARS-CoV PLpro, growth rescue; Potency, µM (titrated, usually from 32.9 µM), without a hit: at the top dose activity, positive = growth rescue, most hits filed as activators; 330,000 compounds, 0.19% hits; AID 485353, 2010; also: 0% is about no effect; nearly all actives have a fitted effect of over 55% in size
NS1 function inh – qHTS Assay for Inhibitors of Influenza NS1 Protein Function; Potency, µM (doses to about 46.1 µM), without a hit: at the top dose activity, positive = more growth; 270,000 compounds, 0.4% hits; AID 2326, 2010; also: actives are rising curves; nearly all actives have a fitted effect of over 50% in size
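A cell-based growth assay was used: compounds that relieve NS1-induced slow growth of budding yeast raise OD600. Assay medium was yeast nitrogen base with ammonium sulphate and -URA supplement, pH 6.0, with 2% galactose.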
The depositor's hits bear a star. An excerpt weighted towards active compounds, which were near 10% of everything screened. Unless noted, calls follow the shape of the full dose curve. Potency is read from the fitted curve at half-maximal effect.

CCOc1ccc(C(=O)NNC(=O)CCNC(=O)c2ccc(Br)cc2)cc1OC was read as Pf growth 48h 1%, Pf growth 96h inconclusive and SARS PLP yeast 4%.
CC(=O)c1cccc(NC(=O)C2CC(=O)N(c3cccc(C)c3C)C2)c1 (stereo not drawn) was read as Pf growth 48h 1.5µM*, Pf growth 96h 21%, SARS PLP yeast 14% and NS1 function inh -7%.
O=C(COC(=O)c1cc[n+]([O-])cc1)Nc1cccc(Cl)c1Cl was read as Pf growth 48h 12µM*, Pf growth 96h 17% and SARS PLP yeast 3%.
CSc1cccc(NC(=O)CNS(=O)(=O)c2ccccc2)c1 was read as Pf growth 48h -10%, Pf growth 96h 23%, SARS PLP yeast -2% and NS1 function inh -4%.
CCNc1nc(Oc2ccc(=O)[nH]n2)nc(N2CCOCC2)n1 was read as Pf growth 96h -15%, SARS PLP yeast 1% and NS1 function inh 1%.
`CC(C)(C)OC(=O)N1CCN(C(=O)[C@H](Cc2ccc(O)cc2)n2cc(CCO)nn2)CC1` gave Pf growth 48h 35%, Pf growth 96h 30%, SARS PLP yeast 0% and NS1 function inh 0%.
Screening COc1ccc(OC)c(C(=O)Cn2c3[n+](c4ccc(C(F)(F)F)cc42)CCCCC3)c1 returned Pf growth 48h inconclusive, Pf growth 96h 0.52µM*, SARS PLP yeast -1% and NS1 function inh -2%.
`CC(C)(C)NC(=O)C1CCN(C(=O)c2ccc(-c3ccccc3)cc2)CC1` gave Pf growth 48h 9.3µM*, SARS PLP yeast 3% and NS1 function inh -49%.
`Cc1cc(C(=O)OCC(=O)N2CCN(C(=O)c3ccco3)CC2)c(C)n1-c1ccc(F)cc1` gave Pf growth 48h 12µM*, Pf growth 96h 21%, SARS PLP yeast 4% and NS1 function inh -10%.
CCOC(=O)N1CCc2c(sc(NC(=O)Cc3ccccc3)c2C(=O)c2ccc(OC)cc2)C1 was read as Pf growth 48h 5.2µM*, Pf growth 96h inconclusive, SARS PLP yeast 1% and NS1 function inh -4%.
For COc1ccccc1-c1c(C)nn2c(N3CCOCC3)cc(C)nc12 the results were Pf growth 48h -16%, Pf growth 96h 20%, SARS PLP yeast -1% and NS1 function inh -6%.
`Cc1cccc(N2CCN(c3ccc4cc(S(=O)(=O)N5CCCCC5)ccc4n3)CC2)c1C` gave Pf growth 48h 12µM*, Pf growth 96h inconclusive, SARS PLP yeast -1% and NS1 function inh 2%.
O=C(CSc1nccc(=O)[nH]1)Nc1cccc2ccccc12 was read as Pf growth 48h 14%, Pf growth 96h 5%, SARS PLP yeast 0% and NS1 function inh 0%.
C/C(=N\NC(=O)Cc1ccccc1Cl)c1cccnc1 was read as Pf growth 48h inconclusive, Pf growth 96h 1.7µM*, SARS PLP yeast 3% and NS1 function inh -20%.
Cc1cc(C)cc(OCC(=O)NNC(=O)C2CCCO2)c1 (stereo not drawn) was read as Pf growth 48h 41%, Pf growth 96h inconclusive and SARS PLP yeast 1%.
`O=C(NCc1ccc(F)cc1)C1CCCN(C(=O)Nc2ccc(F)cc2)C1` (stereo not drawn) gave Pf growth 48h -7%, Pf growth 96h 25%, SARS PLP yeast 1% and NS1 function inh -2%.
CCc1nc(SCc2ccc(C(=O)OC)o2)c2c(=O)n(C)c(=O)n(C)c2n1 was read as Pf growth 48h 8.3µM*, Pf growth 96h 2.6µM*, SARS PLP yeast -13% and NS1 function inh -21%.
`Cc1nn(-c2ccc(F)cc2)c(Cl)c1/C=C/C(=O)N1CCNC(=O)C1` gave Pf growth 48h -23%, Pf growth 96h 13µM* and SARS PLP yeast -1%.
CC[C@@H]1[C@@H]2Cc3ccc(O)cc3[C@@]1(CC)CCN2C was read as NS1 function inh -5%.
For O=C(Nc1ccc(C(=O)NCCCN2CCCCC2)cc1)C1=CSCCO1 the results were Pf growth 48h 22%, Pf growth 96h inconclusive, SARS PLP yeast 0% and NS1 function inh -5%.
For COc1ccc(/C=C(/C(=O)Nc2ccccc2C(=O)N2CCCC2)c2ccccc2)cc1 the results were Pf growth 48h 6.6µM*, Pf growth 96h inconclusive, SARS PLP yeast -18% and NS1 function inh -66%.

Screening data from PubChem.
